The record followed here is PubChem BioAssay (NCATS).

“And” between values parts separate entries of the source, which are not always exact repeats. Equal entries are not always repeated. Inconclusive results are not listed. Where a structure was tested more than once in an assay, its records may differ in their call. The source made the active and inactive calls. Unless noted, calls follow the shape of the dose curve; as a rule, active = well fitted curve in the direction sought with a large enough effect; inconclusive = small, poorly fitted or top-dose-only effect, or another doubt; inactive = no such curve, though single readings can be large; an effect the other way counts as inactive or inconclusive.

Test [1] deals with Lysosomal acid glucosylceramidase (Homo sapiens) (UniProt P04062). Description: Glucocerebrosidase-p2 (AID 348; in the data active = potency below about 10 µM; also: potency is read from the fitted curve at half-maximal effect). To be noted: purified GBA, blue fluorogenic substrate, 40 min. A digest of the protocol:
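Compounds titrated from 0.6 nM upwards against 0.2 nM enzyme in pH 5.9 citric acid/KH2PO4, taurocholate, tween-20; blue fluorogenic substrate 80 uM, 40 min room temperature, stopped and read Ex 365/Em 440 for AC50.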

The nature of test [2]: AP1 Signaling Pathway (AID 357; active = well fitted curve in either direction with a large enough effect, not every such curve was filed as active; also: % is scaled to controls: 0 for no effect and ±100 for the full control effect). Conditions: ME-180 AP-1-bla reporter, EGF-induced, beta-lactamase ratio, 5 h; at 7.69 µM (top of the series) unless noted. A digest of the protocol: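 Read-out was the 460nm/530nm emission ratio (excitation 405nm) after CCF4 loading for 2.5 hours at room temperature. Cells carried an AP-1-driven beta-lactamase reporter, were stimulated with EC50 EGF plus compound for 5 hours, and AC50 values came from titrations.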

Test [3] addresses Cytochrome P450 1A2 (Homo sapiens) (UniProt P05177). Kind of test: p450-cyp1a2 (AID 410; calls by dose curve; also: potency is read from the fitted curve at half-maximal effect;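 as to activity change, negative = inhibition: -100% = full effect of reference inhibitor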). Conditions: recombinant CYP1A2, luciferin-ME demethylation, luminescence; series mostly up to 57 µM. The essentials:
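Inhibition was calculated relative to 57 uM furafylline (full inhibition). The reaction used human CYP1A2 at 20nM with Luciferin-ME at its Km, 100uM, driven by an NADPH-regenerating system for 60 min at room temperature.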

Test [4] can be described thus: NFAT Signaling Pathway (AID 444; active = well fitted curve in either direction with a large enough effect, not every such curve was filed as active;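 also: carbachol stimulus at about its EC50 of 1 µM final; % is scaled to controls: 0 for no effect and ±100 for the full control effect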). To be noted: Jurkat NFAT-bla M1, carbachol, beta-lactamase ratio, 5 h; at 7.69 µM (top of the series) unless noted. The essentials:
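Jurkat cells carrying an NFAT-driven β-lactamase reporter and co-transfected muscarinic M1 receptor were treated with compound plus carbachol (1 uM final, an EC50 level) for 5 h at 37 °C. CCF4 loading followed for 1 h at RT; 460/530 nm ratio gave %activity.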

The nature of test [5]: Stat Signaling Pathway (AID 446; active = well fitted curve in either direction with a large enough effect, not every such curve was filed as active;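 also: ME-180 cervical cancer cells given 40 pM IL-6 alongside compound; SIE-controlled beta-lactamase reporter measured as 460/530 nm FRET emission ratio; % is scaled to controls: 0 for no effect and ±100 for the full control effect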). To be noted: ME-180 (cervical carcinoma) SIE beta-lactamase reporter, IL-6 stimulated, 5 h; at 7.69 µM (top of the series) unless noted. The essentials:
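ME-180 cells carrying a SIE-driven beta-lactamase reporter are stimulated with 40 pM IL-6 for 5 h at 37C in the presence of compound. The 460/530 nm FRET substrate ratio is read after 2.5 h at RT. Data are normalised to 300 pM IL-6 and to 125 nM JAK inhibitor controls.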

In test [6] the target is Glucocorticoid receptor (Homo sapiens) (UniProt P04150). Description: GR-GFP Redistribution (AID 450;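 active = compounds whose dose series gives a full or clear partial fitted curve of increased nuclear translocation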; also: potency is read from the fitted curve at half-maximal effect). Conditions: U2OS GR-GFP nuclear translocation, laser cytometry, 2 h.
Glucocorticoid receptor (Homo sapiens), sequence (P04150 whole entry, looked up): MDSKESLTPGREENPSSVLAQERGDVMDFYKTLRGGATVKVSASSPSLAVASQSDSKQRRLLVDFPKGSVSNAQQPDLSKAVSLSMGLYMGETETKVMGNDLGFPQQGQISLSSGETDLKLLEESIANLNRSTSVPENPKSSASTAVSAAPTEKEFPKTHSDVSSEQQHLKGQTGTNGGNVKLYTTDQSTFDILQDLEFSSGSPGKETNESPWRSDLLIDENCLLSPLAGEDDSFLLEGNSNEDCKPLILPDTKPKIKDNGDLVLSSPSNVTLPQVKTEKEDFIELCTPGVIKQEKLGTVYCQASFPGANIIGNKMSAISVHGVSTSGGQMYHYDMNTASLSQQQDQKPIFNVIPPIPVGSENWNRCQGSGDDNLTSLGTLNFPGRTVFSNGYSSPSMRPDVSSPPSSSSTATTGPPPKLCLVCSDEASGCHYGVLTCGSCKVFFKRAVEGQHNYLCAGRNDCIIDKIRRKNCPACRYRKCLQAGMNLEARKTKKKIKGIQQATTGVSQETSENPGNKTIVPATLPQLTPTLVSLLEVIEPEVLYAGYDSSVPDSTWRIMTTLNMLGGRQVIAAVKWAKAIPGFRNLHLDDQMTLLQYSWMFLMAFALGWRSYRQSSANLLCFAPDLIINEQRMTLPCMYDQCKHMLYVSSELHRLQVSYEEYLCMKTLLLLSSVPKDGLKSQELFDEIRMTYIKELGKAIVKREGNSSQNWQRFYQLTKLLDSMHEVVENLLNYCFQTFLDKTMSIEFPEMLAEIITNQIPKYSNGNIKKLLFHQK
The target is the same in test [7]. Kind of test: GR-EFC Redistribution (AID 451; calls by dose curve; also: potency is read from the fitted curve at half-maximal effect). To be noted: CHO-K1 GR-EFC translocation, beta-gal luminescence, 2 h. The essentials:
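CHO-K1 cells stably expressing nuclear-localized β-gal enzyme acceptor and GR fused C-terminally to the enzyme donor fragment; ligand-driven nuclear translocation restores β-gal by complementation. Compounds titrated up to 46 uM final, 2 h at 37 °C; luminescence read.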

The target in test [8] is Mitogen-activated protein kinase 10 (Mus musculus) (UniProt Q61831). Kind of test: JNK3 AlphaScreen Assay (AID 530; active = well fitted curve in either direction with a large enough effect, not every such curve was filed as active;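 also: kinase came from lysate of stimulated human HepG2 cells; signal reports phosphorylation of biotinylated GST-cJun 1-79 at Ser73 with 10 µM ATP; % is scaled to controls: 0 for no effect and ±100 for the full control effect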). Conditions: JNK3 lysate, c-Jun phosphorylation; series mostly up to 57.1 µM. The essentials:
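JNK3 came from HepG2 lysates pre-activated with IL-1beta and TNF-alpha and phosphorylated biotinylated GST-cJun (1-79) at 10 uM ATP, pH 7.6, room temperature. Compounds were titrated. AlphaScreen signal used anti-phospho-cJun (Ser73) antibody.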

Test [9] addresses 3',5'-cyclic-AMP phosphodiesterase 4B (Homo sapiens) (UniProt Q07343). Kind of test: qHTS Assay for Inhibitors of PDE-IV (AID 607; active = well fitted activation curve with a large enough effect in the main read-out, with a control signal flat, not every such curve was filed as active; also: % of control where 0% means no effect). To be noted: HEK293 ACTOne CNG channel cells, membrane potential fluorescence; series mostly up to 22.9 µM. A digest of the protocol:
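HEK293 ACTOne cells with CNG channel (1000/well), endogenous PDE4; membrane potential dye, compounds up to 22.9 uM final. Fluorescence Ex 535/Em 590; RO 20-1724 (100 uM final) as reference.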

Test [10] deals with Dual specificity protein kinase CLK4 (Homo sapiens) (UniProt Q9HAZ1). Description: qHTS Assay for Inhibitors of CDC-like Kinase 4 (Kinase-Glo Assay) (AID 1770). Also: % is scaled to controls: 0 for no effect and ±100 for the full control effect; nearly all actives have a fitted effect of over 65% in size. Conditions: recombinant Clk4, Kinase-Glo ATP depletion luminescence; series mostly up to 66.7 µM. The essentials: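 Recombinant human Clk4 (25 nM) phosphorylated RS repeat peptide (100 uM) with 1 uM ATP in Tris pH 7.5/MgCl2/EGTA/DTT/Triton buffer for 4.5 h at room temperature. Residual ATP was quantified by Kinase-Glo luciferase luminescence.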
Dual specificity protein kinase CLK4 (Homo sapiens), sequence (Q9HAZ1 whole entry, looked up): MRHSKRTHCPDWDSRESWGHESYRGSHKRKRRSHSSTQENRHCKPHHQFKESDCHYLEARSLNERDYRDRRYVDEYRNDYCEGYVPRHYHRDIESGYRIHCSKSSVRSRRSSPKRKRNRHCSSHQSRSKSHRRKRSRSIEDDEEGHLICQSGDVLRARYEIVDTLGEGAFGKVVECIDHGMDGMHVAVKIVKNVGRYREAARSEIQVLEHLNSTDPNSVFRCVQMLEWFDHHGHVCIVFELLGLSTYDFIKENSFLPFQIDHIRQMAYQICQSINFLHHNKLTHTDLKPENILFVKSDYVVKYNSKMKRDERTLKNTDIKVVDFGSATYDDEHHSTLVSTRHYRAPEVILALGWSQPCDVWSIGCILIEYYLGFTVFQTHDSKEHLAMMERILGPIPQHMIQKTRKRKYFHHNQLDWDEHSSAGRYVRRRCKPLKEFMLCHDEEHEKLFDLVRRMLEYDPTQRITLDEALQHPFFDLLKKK

Test [11] shares this target. Kind of test: qHTS Assay for Inhibitors of CDC-like Kinase 4 (ADP-Glo Assay) (AID 1771). Also: % is scaled to controls: 0 for no effect and ±100 for the full control effect; nearly all actives have a fitted effect of over 70% in size. To be noted: recombinant CLK4, ADP-Glo luminescence; series mostly up to 80 µM. The essentials:
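Kinase reaction: Clk4 at 25 nM, RS repeat peptide substrate at 100 uM, ATP at 1 uM, 1 hr, room temperature. Product ADP detected as luciferase signal via ADP-Glo.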

For test [12] the target is unchanged. Kind of test: qHTS Assay for Inhibitors of CDC-like Kinase 4 (ADP-FP Assay) (AID 1795). Also: % is scaled to controls: 0 for no effect and ±100 for the full control effect; nearly all actives have a fitted effect of over 60% in size. Conditions: Transcreener ADP fluorescence polarization; series mostly up to 50 µM. A digest of the protocol:
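Recombinant human Clk4 (6.25 nM) phosphorylated RS repeat peptide (100 uM) with 1 uM ATP in Tris pH 7.5/MgCl2/EGTA/DTT/Triton buffer for one hour. ADP was quantified by Transcreener competitive fluorescence polarization against an ADP calibration curve.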

Test [13] has as its target Ubiquitin carboxyl-terminal hydrolase 1 (Homo sapiens) (UniProt O94782). Kind of test: Inhibitors of USP1/UAF1: Pilot qHTS (AID 504865).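 Also: rhodamine fluorescence freed from ubiquitin-rhodamine substrate followed over time; top concentration of the series differs between compounds; % is scaled to controls: 0 for no effect and ±100 for the full control effect; nearly all actives have a fitted effect of over 35% in size.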 To be noted: purified USP1/UAF1, Ub-rhodamine cleavage fluorescence; series mostly up to 54.9 µM. A digest of the protocol: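 USP1/UAF1 complex (1nM) preincubated with compound 15 min at room temperature, then Ub-Rho substrate (150nM final) added. Fluorescence read kinetically at 480/540 nm, 6 reads every 60 seconds. Buffer: 50mM HEPES pH 7.8, 0.5mM EDTA, 0.1 mg/ml BSA, 1mM TCEP, 0.01% Tween-20.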

Test [14] can be described thus: Primary qHTS for small molecule stabilizers of the endoplasmic reticulum resident proteome: Secreted ER Calcium Modulated Protein (SERCaMP) assay (AID 1508630). Also: % is scaled to controls: 0 for no effect and ±100 for the full control effect. Conditions: SH-SY5Y GLuc-SERCaMP (Gaussia luciferase released on ER calcium loss) secretion, thapsigargin, luminescence; series mostly up to 38.4 µM. The essentials:
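GLuc-SERCaMP-expressing SH-SY5Y cells, pretreated 16 h with compound, are challenged with thapsigargin to empty ER calcium stores; after 4 h, coelenterazine is added directly to the medium and luminescence is imaged.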

Test [15] has as its target Cytochrome P450 2C9 (Homo sapiens) (UniProt P11712). Kind of test: qHTS Assay for Inhibitors and Substrates of Cytochrome P450 2C9 (AID 883). Also: potency is read from the fitted curve at half-maximal effect; nearly all actives have a fitted effect of over 60% in size. To be noted: recombinant CYP2C9, luciferin-H luminescence, 60 min; series mostly up to 57.1 µM. A digest of the protocol:
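Human CYP2C9 (10nM) hydroxylated Luciferin-H (100uM, at its KM) to luciferin in 25mM KPO4. Compound was preincubated 10 min at 37C, then NADPH regeneration started a 60 min reaction at 37C. Luminescence was read after detection reagent, normalized to 57uM sulphaphenazole.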

Test [16] concerns the target Cytochrome P450 3A4 (Homo sapiens) (UniProt P08684). Description: qHTS Assay for Activators of Cytochrome P450 3A4 (AID 885). Also: nearly all actives have a fitted effect of over 65% in size. To be noted: recombinant CYP3A4, Luciferin-PPXE luminescence, 60 min; series mostly up to 57.1 µM. A digest of the protocol: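 Human CYP3A4 (20 nM) with Luciferin-PPXE at 25 uM (its KM) in 200 mM KPO4; 10 min compound preincubation, then NADPH regeneration and 60 min reaction at RT. Luciferin read by luminescence; normalized to 57 uM ketoconazole full inhibition.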

The target of test [17] is Cytochrome P450 2D6 (Homo sapiens) (UniProt P10635). Kind of test: qHTS Assay for Inhibitors and Substrates of Cytochrome P450 2D6 (AID 891).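 Also: luciferin methyl ether substrate demethylated by CYP2D6 with NADPH regeneration; % is scaled to controls: 0 for no effect and ±100 for the full control effect; nearly all actives have a fitted effect of over 60% in size.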 To be noted: recombinant CYP2D6, luciferin-ME EGE luminescence; series mostly up to 57.1 µM. The essentials: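 Human CYP2D6 (5 nM) with 30 uM Luciferin-ME EGE (at Km) in 100 mM KPO4, compound preincubated 10 min, then NADPH regeneration system for 60 min at room temperature. Luciferin read by luminescence; normalized to 1.43 uM quinidine.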

The target in test [18] is Cytochrome P450 2C19 (Homo sapiens) (UniProt P33261). Kind of test: qHTS Assay for Inhibitors and Substrates of Cytochrome P450 2C19 (AID 899). Also: nearly all actives have a fitted effect of over 60% in size. Also: potency is read from the fitted curve at half-maximal effect. To be noted: recombinant CYP2C19, luciferin-H EGE luminescence; series mostly up to 57.1 µM. The essentials: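 Human CYP2C19 (5nM) with Luciferin-H EGE at 10uM (its KM) in 50mM KPO4 was preincubated with compound for 10 min at 37C. NADPH regeneration started a 60 min 37C reaction. Luciferin was read by luminescence, normalized to 57uM ketoconazole.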
Cytochrome P450 2C19 (Homo sapiens), sequence (P33261 whole entry, looked up): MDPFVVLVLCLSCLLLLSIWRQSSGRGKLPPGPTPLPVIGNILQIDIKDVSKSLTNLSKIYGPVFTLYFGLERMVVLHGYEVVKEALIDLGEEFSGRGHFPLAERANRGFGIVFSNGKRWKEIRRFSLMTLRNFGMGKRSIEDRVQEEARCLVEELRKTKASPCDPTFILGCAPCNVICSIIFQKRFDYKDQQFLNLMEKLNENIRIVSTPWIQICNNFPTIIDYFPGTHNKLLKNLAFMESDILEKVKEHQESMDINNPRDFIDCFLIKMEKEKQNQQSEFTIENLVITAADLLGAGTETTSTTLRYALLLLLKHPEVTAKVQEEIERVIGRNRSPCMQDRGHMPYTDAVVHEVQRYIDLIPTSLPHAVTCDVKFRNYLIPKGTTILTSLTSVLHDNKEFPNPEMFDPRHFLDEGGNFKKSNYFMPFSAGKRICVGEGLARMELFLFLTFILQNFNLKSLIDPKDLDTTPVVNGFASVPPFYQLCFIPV

In test [19] the target is Rap guanine nucleotide exchange factor 3 (Homo sapiens) (UniProt O95398). Kind of test: Confirmatory qHTS for agonist of cAMP-regulated guanine nucleotide exchange factor 3 (EPAC1) (AID 1645881).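 Also: EPAC1 catalysed release of BODIPY-GDP from Rap1B seen as fluorescence loss; 100% = effect of cAMP agonist control; nearly all actives have a fitted effect of over 75% in size.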 Conditions: EPAC1 Rap1B BODIPY-GDP exchange fluorescence; series mostly up to 154 µM.

Cytochrome P450 1A2 (Homo sapiens), sequence (P05177 whole entry, looked up): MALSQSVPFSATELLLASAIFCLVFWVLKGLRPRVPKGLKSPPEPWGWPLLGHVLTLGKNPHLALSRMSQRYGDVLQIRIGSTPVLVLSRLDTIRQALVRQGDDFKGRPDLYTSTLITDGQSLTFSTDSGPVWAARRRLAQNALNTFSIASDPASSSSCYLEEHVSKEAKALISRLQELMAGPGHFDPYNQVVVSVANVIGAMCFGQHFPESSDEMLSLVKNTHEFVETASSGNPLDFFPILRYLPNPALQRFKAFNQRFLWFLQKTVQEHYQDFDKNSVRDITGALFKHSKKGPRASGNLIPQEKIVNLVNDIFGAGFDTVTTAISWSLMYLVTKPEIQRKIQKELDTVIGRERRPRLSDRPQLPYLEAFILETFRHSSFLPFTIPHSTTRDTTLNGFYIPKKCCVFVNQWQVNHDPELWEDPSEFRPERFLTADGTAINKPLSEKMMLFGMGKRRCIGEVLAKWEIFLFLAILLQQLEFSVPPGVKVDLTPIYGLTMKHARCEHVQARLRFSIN
3',5'-cyclic-AMP phosphodiesterase 4B (Homo sapiens), sequence (Q07343 whole entry, looked up): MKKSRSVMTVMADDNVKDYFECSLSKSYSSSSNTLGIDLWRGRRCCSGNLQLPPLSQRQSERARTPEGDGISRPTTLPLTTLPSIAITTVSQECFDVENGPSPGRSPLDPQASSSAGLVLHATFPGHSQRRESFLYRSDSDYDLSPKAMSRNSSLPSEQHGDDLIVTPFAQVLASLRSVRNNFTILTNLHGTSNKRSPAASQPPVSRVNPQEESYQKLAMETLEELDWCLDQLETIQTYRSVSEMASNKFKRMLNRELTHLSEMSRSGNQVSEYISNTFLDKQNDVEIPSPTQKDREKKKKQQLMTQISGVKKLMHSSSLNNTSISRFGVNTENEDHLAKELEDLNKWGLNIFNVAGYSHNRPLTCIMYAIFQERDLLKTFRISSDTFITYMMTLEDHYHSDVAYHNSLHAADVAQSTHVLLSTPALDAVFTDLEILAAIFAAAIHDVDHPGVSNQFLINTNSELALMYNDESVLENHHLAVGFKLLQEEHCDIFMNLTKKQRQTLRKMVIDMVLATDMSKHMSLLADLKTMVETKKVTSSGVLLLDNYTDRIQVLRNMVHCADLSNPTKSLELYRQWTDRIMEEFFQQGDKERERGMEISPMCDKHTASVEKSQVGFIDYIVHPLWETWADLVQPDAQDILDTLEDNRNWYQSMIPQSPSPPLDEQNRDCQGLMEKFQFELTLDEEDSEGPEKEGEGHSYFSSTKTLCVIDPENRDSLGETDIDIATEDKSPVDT
Ubiquitin carboxyl-terminal hydrolase 1 (Homo sapiens), sequence (O94782 whole entry, looked up): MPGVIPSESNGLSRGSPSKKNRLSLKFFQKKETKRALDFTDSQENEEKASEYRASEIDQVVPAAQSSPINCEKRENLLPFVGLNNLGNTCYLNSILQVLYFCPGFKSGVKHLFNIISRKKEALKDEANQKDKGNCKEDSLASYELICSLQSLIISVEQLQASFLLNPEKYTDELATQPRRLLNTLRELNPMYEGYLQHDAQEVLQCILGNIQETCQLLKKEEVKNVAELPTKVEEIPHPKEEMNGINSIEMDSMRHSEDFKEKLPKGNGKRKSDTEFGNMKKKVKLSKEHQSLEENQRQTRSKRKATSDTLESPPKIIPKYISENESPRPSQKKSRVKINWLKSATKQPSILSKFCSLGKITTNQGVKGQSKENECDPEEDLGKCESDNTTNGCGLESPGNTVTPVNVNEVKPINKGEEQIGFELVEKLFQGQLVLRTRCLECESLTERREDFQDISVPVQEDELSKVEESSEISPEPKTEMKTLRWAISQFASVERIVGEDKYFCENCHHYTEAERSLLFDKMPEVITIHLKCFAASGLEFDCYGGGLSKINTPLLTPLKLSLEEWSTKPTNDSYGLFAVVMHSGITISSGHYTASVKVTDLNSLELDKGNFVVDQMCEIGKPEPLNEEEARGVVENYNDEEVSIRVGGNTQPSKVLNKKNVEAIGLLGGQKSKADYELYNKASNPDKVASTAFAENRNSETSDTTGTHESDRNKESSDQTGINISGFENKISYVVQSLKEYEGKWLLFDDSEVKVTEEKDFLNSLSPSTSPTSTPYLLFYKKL
Lysosomal acid glucosylceramidase (Homo sapiens), sequence (P04062 whole entry, looked up): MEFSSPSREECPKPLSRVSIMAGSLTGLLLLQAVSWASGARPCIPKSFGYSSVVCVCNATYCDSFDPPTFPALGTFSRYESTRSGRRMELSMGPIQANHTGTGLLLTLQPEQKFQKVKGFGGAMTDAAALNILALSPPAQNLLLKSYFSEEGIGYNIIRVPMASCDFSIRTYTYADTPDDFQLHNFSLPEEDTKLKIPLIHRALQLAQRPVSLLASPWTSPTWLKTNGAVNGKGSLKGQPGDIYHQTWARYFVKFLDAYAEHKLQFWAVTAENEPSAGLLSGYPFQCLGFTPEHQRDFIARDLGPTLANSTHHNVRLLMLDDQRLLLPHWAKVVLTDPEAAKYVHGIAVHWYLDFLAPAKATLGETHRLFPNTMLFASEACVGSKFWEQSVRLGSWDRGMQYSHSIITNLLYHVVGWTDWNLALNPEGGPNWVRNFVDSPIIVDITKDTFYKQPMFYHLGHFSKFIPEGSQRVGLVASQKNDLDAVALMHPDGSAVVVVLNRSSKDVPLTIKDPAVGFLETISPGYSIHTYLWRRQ
Cytochrome P450 3A4 (Homo sapiens), sequence (P08684 whole entry, looked up): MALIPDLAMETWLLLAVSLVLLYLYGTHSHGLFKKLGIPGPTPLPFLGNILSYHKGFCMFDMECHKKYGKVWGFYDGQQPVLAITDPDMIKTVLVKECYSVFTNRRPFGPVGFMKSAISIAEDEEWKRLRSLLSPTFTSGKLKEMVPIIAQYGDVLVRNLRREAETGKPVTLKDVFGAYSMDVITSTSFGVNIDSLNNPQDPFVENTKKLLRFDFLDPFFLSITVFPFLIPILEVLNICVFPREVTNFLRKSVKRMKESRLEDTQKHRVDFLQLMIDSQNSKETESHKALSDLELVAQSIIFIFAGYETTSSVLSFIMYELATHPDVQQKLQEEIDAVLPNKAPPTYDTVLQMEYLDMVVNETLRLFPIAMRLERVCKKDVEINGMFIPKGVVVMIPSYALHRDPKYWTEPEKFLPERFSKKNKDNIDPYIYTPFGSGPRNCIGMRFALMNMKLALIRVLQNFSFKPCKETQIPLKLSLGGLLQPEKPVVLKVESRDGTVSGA

For the compound `COCCn1c(=O)c(-c2ccc(Cl)cc2)nc2cnc(N3CCOCC3)nc21`, the Potency in test [1] is > 11.4 µM (inactive); in test [3] it was 1 µM (active); in test [6], > 9.22 µM (inactive); in test [7], > 46 µM (inactive). Also, the activity change, negative = inhibition is 9.82% (inactive) in test [2] and 7.69% (inactive) in [4]. The activity, negative = inhibition in [5] was 9.52% (inactive). In addition, the Potency result in test [8], in test [9], in [10], in [11], in test [12] and in test [13] was “inactive” throughout. Moreover, in test [14], the result was inactive.

For the compound `CC(=O)NCCNc1nc(-c2ccc(C(=O)N(C)C)cc2)nc2ccccc12`, the Potency in test [1] was > 11.4 µM (inactive); in [6] it was > 46 µM (inactive); in [7], > 46 µM (inactive). Further, the activity change, negative = inhibition in test [2] is 3.64% (inactive); in [4], 9.74% (inactive). Also, the Potency result in test [3], in test [8], in test [9], in test [10], in test [11] and in test [12] was “inactive” each time. In addition, in [13], the Potency entry is “inactive”. Also, the activity, negative = inhibition in [5] is 11.4% (inactive). Moreover, the result in [14] was inactive.

Regarding `COc1cccc(Cn2c(=O)c(-c3ccc(Cl)cc3)nc3cnc(OC)nc32)c1`, the Potency in test [1] is > 11.4 µM (inactive); in test [3], 3.98 µM (active); in [6], > 9.22 µM (inactive); in test [7], > 46 µM (inactive). Besides, the activity change, negative = inhibition is -15.4% (inactive) in test [2] and 8.55% (inactive) in [4]. Moreover, the activity, negative = inhibition in test [5] was 4.34% (inactive). Also, the Potency entry in test [8], in test [10], in test [11], in test [12] and in test [13] was “inactive” throughout. Further, the result in test [14] was inactive.

For the compound `Cc1c(CC(C)(C)C(=O)O)n(Cc2ccc(Cl)cc2)c2ccc(F)cc12`, in test [2], the activity change, negative = inhibition is -22.4% [at 38 µM] (inactive). Further, the Potency in test [3] was 12.6 µM (active) and 15.8 µM (active); in [6], > 46 µM (inactive); in test [7], > 46 µM (inactive); in test [15] it was 0.501 µM (active); in [18], 316 nM (active) and inactive. Besides, the activity, negative = inhibition in test [5] is -0.406% [at 38 µM] (inactive). Besides, the Potency result in [8], in test [9], in [16], in test [17] and in test [19] was “inactive” throughout. For the same compound, the result in test [14] was inactive.

Regarding `COc1ncc2nc(-c3ccc(F)cc3)c(=O)n(CCc3ccccc3)c2n1`, the Potency in test [1] was > 11.4 µM (inactive); in [3], 0.398 µM (active); in test [6] it was > 9.22 µM (inactive); in test [7], > 46 µM (inactive). Further, the activity change, negative = inhibition is -6.05% (inactive) in [2] and -8.98% (inactive) in test [4]. The activity, negative = inhibition in [5] is -5.82% (inactive). Also, the Potency entry in test [8], in [9], in test [10], in test [11], in test [12] and in [13] was “inactive” in each case. Besides, the outcome in [14] was inactive.

For `O=c1c(-c2ccccc2)nc2cncnc2n1-c1ccccc1`, the Potency was > 11.4 µM (inactive) in test [1], 5.01 µM (active) in test [3], > 9.22 µM (inactive) in test [6] and > 46 µM (inactive) in test [7]. Further, the activity change, negative = inhibition in test [2] was -10.5% (inactive); in [4] it was 2.09% (inactive). Also, in [5], the activity, negative = inhibition was 0.883% (inactive). The Potency result in [8], in test [10], in test [11], in test [12] and in test [13] was “inactive” throughout. Moreover, the result in test [14] was inactive.
